Source: PubChem BioAssay
Most compounds without a hit are left out; they make up all but 1% or so of the library.
SSB-PriA inh: K. pneumoniae PriA-SSBct interaction inhibition; AlphaScreen SSBct-PriA binding, biotinylated peptide; inhibition, % at 33 µM; 430,000 tested, 0.6% active; AID 1272365; in the data active = inhibition mostly above about 37%, no sharp cut-off; inactive = mostly below about 20%;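 note: plate controls were negative control peptide for no effect and reference peptide for full effect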
Mtb BioA inh: blocks M. tuberculosis BioA enzyme activity; purified M. tuberculosis BioA enzyme, plate reader; inhibition, % at 9.99 µM; 360,000 tested, 0.096% active; AID 602481; in the data active = inhibition above about 40%
Mtb hypoxia rep: inhibitors of hypoxia-regulated fluorescent reporter in Mycobacterium tuberculosis; 300,000 tested, 0.1% active; M. tuberculosis hypoxia-regulated fluorescent reporter, fluorescence; AID 1159583; fluorescence inhibition, % (concentration not given with the values); in the data active = fluorescence inhibition mostly above about 23%, no sharp cut-off; inactive = mostly below about 17%
TcdB GH inh: blocks C. difficile toxin B glycohydrolase activity | inhibition, % at 9.99 µM | P18177 | 350,000 tested, 0.24% active | AID 652162 | TcdB glycohydrolase enzymatic assay, plate reader; in the data active = inhibition above about 10%
Target sequence (P18177 whole entry, looked up): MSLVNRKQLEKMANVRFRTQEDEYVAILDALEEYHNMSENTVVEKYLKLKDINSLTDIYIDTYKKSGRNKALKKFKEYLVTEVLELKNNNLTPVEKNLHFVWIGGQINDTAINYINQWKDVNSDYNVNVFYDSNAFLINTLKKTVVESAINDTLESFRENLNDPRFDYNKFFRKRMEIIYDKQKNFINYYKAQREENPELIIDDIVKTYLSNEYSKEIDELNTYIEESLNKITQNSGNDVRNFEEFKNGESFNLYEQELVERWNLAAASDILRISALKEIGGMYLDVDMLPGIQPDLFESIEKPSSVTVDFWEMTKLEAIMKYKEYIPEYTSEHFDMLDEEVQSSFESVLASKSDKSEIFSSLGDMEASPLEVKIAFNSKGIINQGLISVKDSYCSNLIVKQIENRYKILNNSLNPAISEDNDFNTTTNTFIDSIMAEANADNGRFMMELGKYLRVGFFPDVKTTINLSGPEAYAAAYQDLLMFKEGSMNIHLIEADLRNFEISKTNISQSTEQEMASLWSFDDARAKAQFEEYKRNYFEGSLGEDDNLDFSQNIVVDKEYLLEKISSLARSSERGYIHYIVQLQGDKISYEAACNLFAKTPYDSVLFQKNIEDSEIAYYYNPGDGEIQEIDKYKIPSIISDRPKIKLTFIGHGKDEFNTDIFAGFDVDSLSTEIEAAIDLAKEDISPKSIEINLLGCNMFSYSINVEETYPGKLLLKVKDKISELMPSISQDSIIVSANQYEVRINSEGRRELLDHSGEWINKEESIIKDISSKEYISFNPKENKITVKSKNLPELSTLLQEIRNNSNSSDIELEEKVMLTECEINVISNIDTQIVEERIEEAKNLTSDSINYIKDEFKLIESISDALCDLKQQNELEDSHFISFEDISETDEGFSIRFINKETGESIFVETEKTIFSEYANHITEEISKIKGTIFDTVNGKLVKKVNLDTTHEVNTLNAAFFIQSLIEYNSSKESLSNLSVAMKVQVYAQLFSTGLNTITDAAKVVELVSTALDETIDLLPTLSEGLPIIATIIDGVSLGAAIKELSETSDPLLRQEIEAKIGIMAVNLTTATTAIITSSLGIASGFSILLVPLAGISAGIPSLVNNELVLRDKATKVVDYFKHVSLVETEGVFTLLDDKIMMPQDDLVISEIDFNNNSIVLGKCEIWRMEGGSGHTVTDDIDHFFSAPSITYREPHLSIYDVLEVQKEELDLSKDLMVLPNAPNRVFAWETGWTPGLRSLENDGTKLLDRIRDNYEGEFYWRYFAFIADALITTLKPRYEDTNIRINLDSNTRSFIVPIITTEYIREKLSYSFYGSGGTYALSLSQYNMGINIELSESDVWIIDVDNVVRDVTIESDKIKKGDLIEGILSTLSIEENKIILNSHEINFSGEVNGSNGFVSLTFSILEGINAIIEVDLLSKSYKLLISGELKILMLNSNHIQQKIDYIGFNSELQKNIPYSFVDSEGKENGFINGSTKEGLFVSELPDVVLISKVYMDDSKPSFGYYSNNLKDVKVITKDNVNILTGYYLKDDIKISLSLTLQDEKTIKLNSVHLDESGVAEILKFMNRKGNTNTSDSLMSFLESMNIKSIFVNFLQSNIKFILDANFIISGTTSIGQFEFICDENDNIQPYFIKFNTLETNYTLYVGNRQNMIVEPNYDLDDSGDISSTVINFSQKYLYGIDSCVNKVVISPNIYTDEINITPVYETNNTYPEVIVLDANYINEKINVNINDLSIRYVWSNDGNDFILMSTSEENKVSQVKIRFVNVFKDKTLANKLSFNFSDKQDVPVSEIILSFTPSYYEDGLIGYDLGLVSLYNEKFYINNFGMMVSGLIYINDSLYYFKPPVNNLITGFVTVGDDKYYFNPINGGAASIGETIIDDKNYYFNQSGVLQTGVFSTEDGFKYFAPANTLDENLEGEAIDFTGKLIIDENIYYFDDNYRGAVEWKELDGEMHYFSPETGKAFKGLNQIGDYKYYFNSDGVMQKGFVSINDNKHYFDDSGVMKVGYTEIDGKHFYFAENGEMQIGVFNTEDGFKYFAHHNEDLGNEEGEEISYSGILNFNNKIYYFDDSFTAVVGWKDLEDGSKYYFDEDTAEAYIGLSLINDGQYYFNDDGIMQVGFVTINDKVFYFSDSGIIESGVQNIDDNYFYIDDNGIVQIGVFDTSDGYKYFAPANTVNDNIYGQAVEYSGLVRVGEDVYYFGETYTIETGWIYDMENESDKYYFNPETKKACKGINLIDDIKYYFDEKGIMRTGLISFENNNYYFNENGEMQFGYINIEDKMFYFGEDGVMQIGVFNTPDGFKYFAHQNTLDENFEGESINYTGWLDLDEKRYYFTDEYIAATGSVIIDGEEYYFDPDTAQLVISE
FadD28 binding: blocks FadD28 binding to the bisubstrate probe; fluorescence polarization; inhibition, % at 12.5 µM; 360,000 tested, 0.22% active; AID 588549; in the data active = inhibition above about 8.5%, passing the limit was not always enough
PrP UTR inh: suppresses PrP 5' UTR mRNA reporter expression; inhibition, % (test concentration not listed); 340,000 tested, 0.35% active; AID 488862; cell-based PrP 5' UTR mRNA reporter, plate reader; in the data active = inhibition above about 52%; note: 0 = median of the neutral control wells
An asterisk follows results filed as active; ! = not active in a repeat.

Screening CCOc1ccc(-c2csc(SCc3ccc(C(=O)NCc4ccccn4)o3)n2)cc1 returned SSB-PriA inh 14*.
`CN1CCN(c2oc(COc3ccc(-c4ccccc4)cc3)nc2C#N)CC1` gave SSB-PriA inh 60*, Mtb BioA inh 0, Mtb hypoxia rep 21, FadD28 binding 2 and PrP UTR inh -6.
O=C(CNc1cccc2ccccc12)N/N=C/c1ccc(C(=O)O)cc1 was read as Mtb BioA inh 2, TcdB GH inh -1, FadD28 binding 38* and PrP UTR inh -26.
CC(C(=O)O)N1C(=O)/C(=C/C=C/c2ccco2)SC1=S (stereo unspecified) was read as SSB-PriA inh 2, Mtb BioA inh -2, Mtb hypoxia rep 8, FadD28 binding 36* and PrP UTR inh -3.
`O=C(Nc1nc(-c2ccccn2)cs1)c1cccc(C(=O)Nc2nc(-c3ccccn3)cs2)n1` gave SSB-PriA inh 2.
`O=C(O)c1cccc2c1-c1ccccc1/C2=N\Nc1ccccc1` gave Mtb BioA inh 0, TcdB GH inh 0, FadD28 binding inconclusive and PrP UTR inh -37.
Screening Clc1cc2c(c3ncccc13)OCN(CCCN1CCOCC1)C2 returned SSB-PriA inh 105*.
Screening O=C(O)CC(c1ccc(OC2CCCC2)cc1)N1C(=O)c2ccccc2C1=O (stereo unspecified) returned SSB-PriA inh -12, Mtb BioA inh 1, Mtb hypoxia rep 11, TcdB GH inh 0, FadD28 binding 1 and PrP UTR inh -10.
Screening O=C1CC2(CCN(C(=O)c3cc(-c4ccccc4)on3)C2)Oc2ccccc21 (stereo unspecified) returned SSB-PriA inh -4.
`CCc1ccc(S(=O)(=O)NCc2nn(CCN3CCCC3)c(=O)c3ccccc23)s1` gave SSB-PriA inh 44*.
CCOC(=O)C1=CN(Cc2cccc(F)c2)S(=O)(=O)NC1c1ccc2ccccc2c1 (stereo unspecified) was read as SSB-PriA inh 5, Mtb BioA inh 4, Mtb hypoxia rep 0, TcdB GH inh 0, FadD28 binding -2 and PrP UTR inh -25.
For CNC[C@H]1Oc2ccc(NC(=O)Cn3cnnn3)cc2C(=O)N([C@@H](C)CO)C[C@H]1C the results were Mtb BioA inh -1 and TcdB GH inh 1.
`COc1cc(C(c2c(C(=O)O)[nH]c3ccccc23)c2c(C(=O)O)[nH]c3ccccc23)ccc1OCc1ccccc1` gave SSB-PriA inh 2, Mtb BioA inh 6, Mtb hypoxia rep -1, TcdB GH inh 0, FadD28 binding 32* and PrP UTR inh -19.
For COC(=O)c1c(C)cc(O)c(C=O)c1O the results were SSB-PriA inh -16, Mtb BioA inh -2, FadD28 binding 0 and PrP UTR inh -30.
`C[C@H](Oc1ccccc1)C(=O)NCCn1ccnc1-c1ncccn1` gave SSB-PriA inh 93*.
Screening COc1cc(/C=N/NC(N)=S)ccc1OCc1ccc(C)cc1 returned TcdB GH inh 2, FadD28 binding 16* and PrP UTR inh -29.
Cc1ccc(C(=O)OCC(=O)N2CCC(c3ccccc3)=N2)c(C)c1 was read as SSB-PriA inh -12, Mtb BioA inh -9, Mtb hypoxia rep -8, TcdB GH inh 1, FadD28 binding 1 and PrP UTR inh -1.
For CCOC(=O)/C(C#N)=C/C=C1\C=Cc2ccccc2N1CC the results were SSB-PriA inh 18, Mtb hypoxia rep 43*, TcdB GH inh 1, FadD28 binding -1 and PrP UTR inh -27.
For Cc1cc(-c2ccc(N3CCOCC3)cc2)nc2ccccc12 the results were SSB-PriA inh -19, Mtb hypoxia rep 4, TcdB GH inh 1, FadD28 binding 1 and PrP UTR inh -62.
Screening Cn1c(=O)c2c(SCC(=O)Nc3ccc([N+](=O)[O-])cc3)nc(-c3ccco3)nc2n(C)c1=O returned SSB-PriA inh -4.
Screening Cc1nc(S/C(=C\c2ccc(-c3ccc(C(=O)O)c(Cl)c3)o2)C(=O)O)n[nH]1 returned SSB-PriA inh 4, Mtb BioA inh 0, Mtb hypoxia rep 1, TcdB GH inh -1, FadD28 binding 20* and PrP UTR inh -14.
For O=C(Nc1nc(-c2cccs2)cs1)C1=COCCO1 the results were SSB-PriA inh -10, Mtb hypoxia rep 11, TcdB GH inh 2, FadD28 binding -1 and PrP UTR inh -106.
For Cc1ccc(C(=O)OCC(=O)NC2CCCC(C)C2C)cc1S(=O)(=O)N1CCCCC1 (stereo unspecified) the results were SSB-PriA inh -9, Mtb BioA inh -1, Mtb hypoxia rep 24*, TcdB GH inh 3, FadD28 binding 0 and PrP UTR inh -18.
For Cc1cc2ccccn2c1C(=O)c1ccc(NN)c([N+](=O)[O-])c1 the results were SSB-PriA inh 47*, Mtb BioA inh 0, Mtb hypoxia rep 4, TcdB GH inh -8, FadD28 binding 0 and PrP UTR inh -13.
Screening CC(=O)CSc1nnc(Cc2ccc3c(c2)OCO3)o1 returned SSB-PriA inh -13, Mtb BioA inh -1, Mtb hypoxia rep -4, FadD28 binding -2 and PrP UTR inh -30.
For COC(=O)C1=C(c2ccc(OCc3ccccc3)cc2)C[C@@H]2CC[C@H]1N2C(=O)NCCCc1ccccc1 the results were SSB-PriA inh 5, Mtb BioA inh -1, TcdB GH inh 12*, FadD28 binding 0 and PrP UTR inh -14.
CC(=O)c1ccc(NS(=O)(=O)c2ccc(-c3ccc(C)cc3)cc2)cc1 was read as SSB-PriA inh -9.
Screening Oc1ccc(/C=N/Nc2ccnc3cc(Cl)ccc23)c(O)c1O returned Mtb BioA inh -1, TcdB GH inh 1, FadD28 binding 1 and PrP UTR inh -11.
`CCCCCC(=O)Nc1cc(S(=O)(=O)O)cc2cc(S(=O)(=O)O)cc(O)c12` gave SSB-PriA inh 6, TcdB GH inh -5, FadD28 binding 35* and PrP UTR inh -22.
O=C(CSc1cccc2cccnc12)N/N=C/c1ccc(Cl)cc1 was read as SSB-PriA inh inactive.
O=C(NC(=S)NCCc1ccccc1)c1ccccc1F was read as SSB-PriA inh -11, Mtb BioA inh 0, Mtb hypoxia rep 11, TcdB GH inh 1, FadD28 binding -3 and PrP UTR inh -34.
`COCCn1c(C)cc(C(=O)COc2ccc(C)nc2[N+](=O)[O-])c1C` gave SSB-PriA inh 47*, Mtb BioA inh 15, Mtb hypoxia rep 15, TcdB GH inh 0, FadD28 binding -1 and PrP UTR inh 19.
For Cn1c(=O)c2[nH]c(CCCc3ccc([N+](=O)[O-])cc3)nc2n(C)c1=O the results were SSB-PriA inh -8, TcdB GH inh 0, FadD28 binding -1 and PrP UTR inh -23.
